Compounds with a hit are over-represented: about 21% of the library has one in this group of screens.
AMA1-RON2 inh: qHTS for Inhibitors of AMA1-RON; Towards Development of Antimalarial Drug Lead: Primary Screen; AID 720542, 2013; Plasmodium falciparum AMA1 (3D7) - RON2 peptide interaction; Potency, µM (series often up to 58.2 µM), without a hit: at the top dose activity change, negative = inhibition, hits mostly inhibitors; hit rate 0.2% among 360,000; AlphaScreen AMA1-biotinylated RON2 peptide binding;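 also: potency is read from the fitted curve at half-maximal effect; 0% = vehicle wells and -100% = peptide control; nearly all actives have a fitted effect of over 45% in size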
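AMA1 (3D7) with his tag at 25 nM final met compounds first, then biotinylated RON2 peptide at 25 nM; detection used donor plus acceptor beads, 10 µg/mL apiece, read by AlphaScreen after 30 min at room temperature.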
Pf growth 48h: Primary qHTS for delayed death inhibitors of the malarial parasite plastid, 48 hour incubation | hit rate 5.9% among 310,000 | Potency, µM (titrated, usually from 28.7 µM), without a hit: top-dose activity change, negative = inhibition, usual class: inhibitors | P. falciparum luciferase growth in erythrocytes, 48 h; also: potency is read from the fitted curve at half-maximal effect; % is scaled to controls: 0 for no effect and ±100 for the full control effect
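Here the parasites carry a stable luciferase gene and grow inside erythrocytes in Albumax-based RPMI medium with compound for one erythrocytic cycle. Activity is scored as loss of luminescent signal.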
Pf growth 96h: Primary qHTS for delayed death inhibitors of the malarial parasite plastid, 96 hour incubation; hit rate 6.9% among 320,000; P. falciparum luciferase reporter growth, 96 h; Potency, µM (top dose mostly 28.7 µM), for inactives: at the highest dose activity change, negative = inhibition, most hits filed as inhibitors; AID 504834, 2011; also: potency is read from the fitted curve at half-maximal effect; % is scaled to controls: 0 for no effect and ±100 for the full control effect
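P. falciparum expressing integrated firefly luciferase, in erythrocytes at 2% hematocrit, 0.05% parasitemia, incubated with compounds 96 h at 37 C, 5% CO2. Growth inhibition read as loss of luminescence; two-generation exposure targets delayed-death apicoplast inhibitors.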
Cycloheximide cs: Cycloheximide Counterscreen for Small Molecule Inhibitors of Shiga Toxin; cell reporter, cycloheximide protein synthesis inhibition counterscreen; max response, %; hit rate 12% among 300,000; in the data active = max response mostly above about 13%, no sharp cut-off; inactive = mostly below about 14%; also: read at 38.3 µM for the half of the compounds with a filed dose; 0% is about no effect
HCV inhibitor: qHTS Assay for Inhibitors of Hepatitis C Virus (HCV) | Huh7.5.1 HCVcc-Cre infection, luciferase reporter, 44 h | Potency, µM (doses to about 41.8 µM), without a hit: top-dose activity change, negative = inhibition, most hits filed as inhibitors | hit rate 3.4% among 340,000 | AID 651820, 2012; also: potency is read from the fitted curve at half-maximal effect; % is scaled to controls: 0 for no effect and ±100 for the full control effect
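Antiviral activity was scored by luciferase reporter output from cells infected with HCVcc-Cre (~0.5 moi) in presence of compound, 44 h infection period, cells seeded 1,000/well 4 h prior.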
Shiga inhibitor: A qHTS for Small Molecule Inhibitors of Shiga Toxin; Vero cells, Shiga toxin protein synthesis inhibition reporter; inhibition, % at 38.7 µM; hit rate 9.2% among 290,000; AID 2315, 2010; in the data active = inhibition mostly above about 28%, no sharp cut-off; inactive = mostly below about 43%; also: 0% is about no effect
The depositor's hits bear a star; i = inactive; ? = inconclusive; / = not tested or not shown; + = active, no number; [ ] = dose if it differs, or a comment. Unless noted, calls follow the shape of the dose curve; as a rule, active = well fitted curve in the direction sought with a large enough effect; inconclusive = small, poorly fitted or top-dose-only effect, or another doubt; inactive = no such curve, though single readings can be large; an effect the other way counts as inactive or inconclusive.

SMILES	AMA1-RON2 inh	Pf growth 48h	Pf growth 96h	Cycloheximide cs	HCV inhibitor	Shiga inhibitor
FC(F)(F)c1nc(SCc2ccccc2)n[nH]1	-13%	/	/	/	13%	/
CCOC(=O)SC1=N/C(=C\c2ccc(N(C)C)cc2)C(=O)S1	?	21%	11%[5.75 µM]	6	5%	-4
O=C(NCc1ccccc1CN1CCCC1)c1ccc(Cl)c(S(=O)(=O)N2CCCC2)c1	-23%	13µM*	12µM*	/	13µM*	/
c1ccc(C(NCc2cccnc2)(c2ccccc2)c2ccccc2)cc1	/	/	/	-2	/	5
Cc1nnc2c(Oc3ccccc3)nc3ccccc3n12	29%	8%	44%	-3	21%	-15
CCN1CCN(c2c(S(=O)(=O)c3ccc(C)c(C)c3)cnc3ccc(F)cc23)CC1	-5%	?	2.3µM*	-1	-5%	-2
CCCCCc1cc(=O)oc2c(C(CCN3CCCCC3)c3cc(OC)c(OC)c(OC)c3)c(OC)cc(OC)c12 (configuration not stated)	-25%	5.2µM*	2.3µM*	6	?	-9
COc1ccc(CCNC(=O)CSc2nn3c(=O)c(C)nnc3s2)cc1OC	141%	5.2µM*	0.21µM*	-2	3%	-9
Cc1ccc(NC(=O)CNC(=O)CN2C(=O)c3ccccc3C2=O)cc1	-1%	/	/	/	/	/
COC(=O)/C=C/c1cnc2ccccc2c1	9%	255%	125%	36*	-2%	118*
C(=C\c1ccccc1)/C=N/N1CCN(c2ccccn2)CC1	-10%	107%	181%	39*	7%	48*
COc1cc2c(c3ccccc13)CCCC2=O	-6%	/	/	/	?	/
CCCC(=O)Nc1nnc(-c2ccc3c(c2)OCCO3)o1	68%	118%	234%	31*	6%	58*
Cc1cccc(NC(=O)c2ccc(N3C(=O)C4CCCCC4C3=O)cc2)c1C (configuration not stated)	-1%	11%	-16%	-1	5%	6
Cc1cc(NC(=O)c2cc3ccccc3o2)ccc1NC(=O)c1ccccc1	-4%	16%	-24%	13*	?	53
O=C(Cc1ccccc1F)Nc1ccc(S(=O)(=O)N2CCCC2)cc1	-4%	/	/	/	18%	/
CCO[C@@H]1OC(C(=O)NCc2ccccc2)=C[C@H](c2csc3ccccc23)[C@H]1CCCO	6%	?	10µM*	1	?	-1
CCN(C[C@H]1N[C@@](CC)(C(=O)OC)[C@H]2C(=O)N(C)C(=O)[C@@H]12)C(=O)COC	2%	/	/	/	-4%	/
O=C(NCc1cccs1)c1cc2c(s1)-c1ccccc1OC2	79%	1%	-24%	20*	?	32
COc1ccc(CCn2c(C)cc(C(=O)CSc3nnc(N)s3)c2C)cc1	4%	?	9.3µM*	8	-27%	1
Nc1cc(Cl)nc(N/N=C/c2ccccc2[N+](=O)[O-])n1	2%	130%	6.6µM*	47*	-8%	87*
Cc1ccc(NC(=O)CSc2nc(=O)n(Cc3ccncc3)c3c2CCC3)c(C)c1	0%	19%	24%	/	14%	/
CCN(C[C@H]1N[C@@](CC)(C(=O)OC)[C@H]2C(=O)N(C)C(=O)[C@@H]12)C(=O)c1ccccc1	14%	/	/	/	-9%	/
COc1cc(OC)cc(C(=O)Nc2ccc(N3CCN(C(=O)c4cccs4)CC3)cc2)c1	-19%	?	8%	-2	?	-23
O=C(Nc1ccc(Oc2ccc(NC(=O)Nc3ccc([N+](=O)[O-])cc3)cc2)cc1)Nc1ccc([N+](=O)[O-])cc1	-2%	?	?	3	5.6µM*	-2
SMILES	AMA1-RON2 inh	Pf growth 48h	Pf growth 96h	Cycloheximide cs	HCV inhibitor	Shiga inhibitor
Cc1ccnc(Nc2nc(-c3ccccc3)cs2)c1	6%	29%	-14%	55*	?	89*
O=C(Cc1c(F)cccc1Cl)NNC(=O)c1ccc(Br)s1	76%	/	/	/	12%	/
CCC(=O)N1Cc2cc(C(=O)Nc3nccs3)nc(-c3cccc(-c4ccccc4OC)c3)c2[C@@H]1CCO	76%	/	/	/	/	/
Cc1ccc(S(=O)(=O)NC23CC4CC(CC(C4)C2)C3)cc1	-9%	15µM*	?	/	?	/
CCN(CC)c1ccc(/C=C2\C(=O)c3ccc(C(=O)O)cc3C2=O)cc1	-12%[11.6 µM]	-11%	-3%	130*	22%	+
COCCN(CC(=O)Nc1cccc(C)c1C)C(=O)c1cc(-c2ccncc2)nc2ccccc12	8%	10µM*	8.3µM*	/	-22%	/
CCn1c(N2CCN(CC(=O)c3c(C)n(C)c4ccc(OC)cc34)CC2)nc2c1c(=O)[nH]c(=O)n2C	-12%	?	10µM*	-2	?	0
O=C(NCc1cccs1)c1ccc(Cl)s1	-8%	22%	/	12	-5%	-6
Cc1ccccc1CCN1CCCC(CN(C)C(=O)C(=O)c2ccco2)C1 (configuration not stated)	-17%	29%	10%	18*	-9%	37
O=C(Cn1cc([N+](=O)[O-])ccc1=O)N1CCc2ccccc21	3%	/	/	/	6%	/
Cc1occc1C(=O)Nc1ccc2c(c1)CCC2	-13%	112%	25%	48*	?	103*
Cc1cccc(OC(C)C(=O)NC2CCS(=O)(=O)C2)c1C (configuration not stated)	16%	11%	?	-2	-4%	-10
COCCn1c(=N)c(C(=O)NCc2ccco2)cc2c(=O)n3cc(C)ccc3nc21	-7%	?	14%	-1	0%	-10
CCOc1ccc(NC2=CC(=O)C(=O)c3ccccc32)cc1	-28%	/	/	/	?	/
CSc1ccccc1NC(=O)CN(C)C(=O)c1ccc(NC(=O)c2cccs2)cc1	-3%	?	?	/	?	/
COc1cc(-c2cc(C(=O)Nc3ccc(S(=O)(=O)Nc4ncccn4)cc3)c3ccccc3n2)cc(OC)c1OC	5%	?	7.4µM*	5	13%	9

Source: PubChem (National Center for Advancing Translational Sciences (NCATS))
